Source: the supplement of paper PMC11732987, “Enantioselective OTUD7B fragment discovery through chemoproteomics screening and high-throughput optimisation” (Communications Chemistry, 2025)
A number with no mark means an inactive call.

Assays:
Experiment in all cases: log2 ratio of Biotin-Ahx-Ub-VS probe labelling (fragment/DMSO); higher = less target engagement (more negative = stronger competition), active = hit call of the paper (q ≤ 0.05, log2 ratio ≤ -1)
Conditions in all cases: compound concentration: 200 uM; treatment time: 3 h
USP19 = target: T1, USP19 (UniProt O94966)
T1 sequence (whole entry): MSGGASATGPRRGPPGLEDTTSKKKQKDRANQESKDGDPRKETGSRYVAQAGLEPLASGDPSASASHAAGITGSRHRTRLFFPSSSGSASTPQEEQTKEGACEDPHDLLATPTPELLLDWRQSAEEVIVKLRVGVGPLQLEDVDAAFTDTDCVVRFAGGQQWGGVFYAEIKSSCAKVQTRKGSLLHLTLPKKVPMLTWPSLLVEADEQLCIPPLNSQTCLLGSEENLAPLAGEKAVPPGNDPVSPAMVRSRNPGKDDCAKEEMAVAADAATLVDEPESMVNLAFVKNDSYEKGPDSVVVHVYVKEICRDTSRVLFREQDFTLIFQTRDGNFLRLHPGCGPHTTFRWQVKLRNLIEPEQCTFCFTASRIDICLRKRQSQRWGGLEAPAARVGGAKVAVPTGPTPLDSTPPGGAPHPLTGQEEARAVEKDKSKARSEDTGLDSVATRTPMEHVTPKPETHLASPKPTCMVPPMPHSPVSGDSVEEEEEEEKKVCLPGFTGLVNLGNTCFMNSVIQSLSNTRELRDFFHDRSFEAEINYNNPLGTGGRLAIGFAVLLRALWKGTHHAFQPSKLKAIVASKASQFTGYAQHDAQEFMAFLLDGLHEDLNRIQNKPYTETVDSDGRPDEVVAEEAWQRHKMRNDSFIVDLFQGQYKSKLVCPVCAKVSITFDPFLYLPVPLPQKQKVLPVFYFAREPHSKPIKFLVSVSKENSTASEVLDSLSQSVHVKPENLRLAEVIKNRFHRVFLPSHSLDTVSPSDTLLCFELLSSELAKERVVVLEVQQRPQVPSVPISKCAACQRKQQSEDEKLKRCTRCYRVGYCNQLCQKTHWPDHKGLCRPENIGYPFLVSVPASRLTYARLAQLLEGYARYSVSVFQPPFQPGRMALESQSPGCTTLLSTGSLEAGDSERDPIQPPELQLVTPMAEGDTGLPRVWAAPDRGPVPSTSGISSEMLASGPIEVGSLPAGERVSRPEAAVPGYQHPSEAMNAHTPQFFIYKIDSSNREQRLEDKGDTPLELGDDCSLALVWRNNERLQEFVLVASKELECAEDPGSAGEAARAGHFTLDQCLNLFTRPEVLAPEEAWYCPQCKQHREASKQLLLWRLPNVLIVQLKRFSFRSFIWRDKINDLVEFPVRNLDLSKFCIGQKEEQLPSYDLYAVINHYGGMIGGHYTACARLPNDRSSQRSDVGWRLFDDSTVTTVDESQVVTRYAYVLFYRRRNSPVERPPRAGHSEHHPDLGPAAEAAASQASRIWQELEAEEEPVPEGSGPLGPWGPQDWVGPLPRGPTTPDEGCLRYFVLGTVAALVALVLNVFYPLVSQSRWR
Procedure, shortened: (§1)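 HEK293T lysate, 495 µg per sample in Tris/CHAPS/IGEPAL buffer with protease inhibitors, was treated in triplicate with fragment at 200 µM or vehicle for 3 h and then with Biotin-Ahx-Ub-VS at 0.5 µM final for 1 h. Labelled DUBs were NeutrAvidin-enriched, digested with LysC and trypsin, and run by diaPASEF LC-MS/MS. Spectronaut label-free quantities were global-median-normalised, and values are average log2 fragment/vehicle ratios by unpaired t-test on proteins with ≥2 unique peptides.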

USP24 = USP24 (UniProt Q9UPU5)
Chain of USP24 (Q9UPU5 whole entry): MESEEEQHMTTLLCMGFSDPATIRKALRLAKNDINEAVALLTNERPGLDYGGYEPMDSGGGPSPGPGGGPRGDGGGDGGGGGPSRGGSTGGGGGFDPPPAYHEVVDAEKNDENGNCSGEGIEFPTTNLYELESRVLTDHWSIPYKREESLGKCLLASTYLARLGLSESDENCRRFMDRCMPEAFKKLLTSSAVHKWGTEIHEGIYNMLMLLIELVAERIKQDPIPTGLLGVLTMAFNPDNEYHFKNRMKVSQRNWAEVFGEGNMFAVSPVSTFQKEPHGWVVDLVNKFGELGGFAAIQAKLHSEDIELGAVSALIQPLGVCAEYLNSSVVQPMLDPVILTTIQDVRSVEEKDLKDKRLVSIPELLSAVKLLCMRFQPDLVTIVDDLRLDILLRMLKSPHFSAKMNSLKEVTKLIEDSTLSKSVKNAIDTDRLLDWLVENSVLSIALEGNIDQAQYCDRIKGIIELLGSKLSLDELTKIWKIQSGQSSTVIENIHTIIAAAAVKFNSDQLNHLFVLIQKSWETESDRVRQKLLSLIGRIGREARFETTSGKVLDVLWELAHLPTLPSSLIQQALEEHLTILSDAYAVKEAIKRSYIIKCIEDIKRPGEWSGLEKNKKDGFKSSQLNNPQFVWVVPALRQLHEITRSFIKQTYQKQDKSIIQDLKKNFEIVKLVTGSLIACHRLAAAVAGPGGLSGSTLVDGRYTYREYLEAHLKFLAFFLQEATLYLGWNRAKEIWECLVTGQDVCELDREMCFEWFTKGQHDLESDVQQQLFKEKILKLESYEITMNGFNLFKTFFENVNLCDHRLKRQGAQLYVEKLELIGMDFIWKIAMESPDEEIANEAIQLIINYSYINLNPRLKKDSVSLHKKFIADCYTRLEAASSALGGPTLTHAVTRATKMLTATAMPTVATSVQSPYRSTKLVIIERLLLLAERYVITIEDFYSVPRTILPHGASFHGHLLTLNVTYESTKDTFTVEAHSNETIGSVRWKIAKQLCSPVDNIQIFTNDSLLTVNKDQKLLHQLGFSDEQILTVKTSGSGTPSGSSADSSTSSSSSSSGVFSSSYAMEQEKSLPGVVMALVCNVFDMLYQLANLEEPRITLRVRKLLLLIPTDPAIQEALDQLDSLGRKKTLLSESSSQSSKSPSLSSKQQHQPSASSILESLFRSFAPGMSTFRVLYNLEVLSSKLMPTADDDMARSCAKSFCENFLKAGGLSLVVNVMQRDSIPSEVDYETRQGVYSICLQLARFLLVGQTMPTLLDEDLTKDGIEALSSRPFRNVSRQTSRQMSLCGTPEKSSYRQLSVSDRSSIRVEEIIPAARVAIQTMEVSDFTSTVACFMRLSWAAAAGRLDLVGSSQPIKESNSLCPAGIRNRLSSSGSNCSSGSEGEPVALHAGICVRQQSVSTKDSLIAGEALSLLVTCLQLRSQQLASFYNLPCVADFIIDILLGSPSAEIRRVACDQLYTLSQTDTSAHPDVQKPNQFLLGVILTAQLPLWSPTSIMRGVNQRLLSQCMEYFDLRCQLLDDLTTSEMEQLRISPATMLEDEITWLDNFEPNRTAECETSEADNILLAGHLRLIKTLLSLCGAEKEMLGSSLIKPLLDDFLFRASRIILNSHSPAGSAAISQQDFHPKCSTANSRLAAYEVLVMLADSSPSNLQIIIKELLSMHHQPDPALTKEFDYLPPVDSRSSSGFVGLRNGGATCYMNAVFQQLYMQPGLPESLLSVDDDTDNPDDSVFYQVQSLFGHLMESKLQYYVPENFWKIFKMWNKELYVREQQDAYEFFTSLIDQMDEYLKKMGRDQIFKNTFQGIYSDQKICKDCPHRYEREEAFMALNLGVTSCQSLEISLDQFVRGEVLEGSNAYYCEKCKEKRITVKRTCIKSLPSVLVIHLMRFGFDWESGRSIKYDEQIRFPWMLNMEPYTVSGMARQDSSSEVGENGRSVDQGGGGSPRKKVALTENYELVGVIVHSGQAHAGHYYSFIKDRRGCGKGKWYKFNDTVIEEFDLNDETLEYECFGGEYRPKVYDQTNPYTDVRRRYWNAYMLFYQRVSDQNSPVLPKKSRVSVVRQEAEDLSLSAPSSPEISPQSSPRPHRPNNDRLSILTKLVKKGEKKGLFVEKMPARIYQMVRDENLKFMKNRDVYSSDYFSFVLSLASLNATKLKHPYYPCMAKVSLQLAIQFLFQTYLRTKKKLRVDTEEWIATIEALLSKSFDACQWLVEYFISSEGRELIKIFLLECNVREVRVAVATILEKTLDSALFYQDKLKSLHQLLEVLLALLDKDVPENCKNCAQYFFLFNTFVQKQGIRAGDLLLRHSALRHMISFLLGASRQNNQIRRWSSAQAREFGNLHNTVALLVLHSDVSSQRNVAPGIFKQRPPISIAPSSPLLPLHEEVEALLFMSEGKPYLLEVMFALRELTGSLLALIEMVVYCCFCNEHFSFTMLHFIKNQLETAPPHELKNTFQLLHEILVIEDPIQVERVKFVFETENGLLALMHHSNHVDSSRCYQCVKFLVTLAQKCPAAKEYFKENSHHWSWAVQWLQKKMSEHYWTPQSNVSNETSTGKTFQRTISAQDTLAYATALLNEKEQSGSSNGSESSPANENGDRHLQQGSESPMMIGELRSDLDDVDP
Procedure, shortened: as §1

USP25 = target: T2, USP25 (UniProt Q9UHP3)
T2 sequence (whole entry): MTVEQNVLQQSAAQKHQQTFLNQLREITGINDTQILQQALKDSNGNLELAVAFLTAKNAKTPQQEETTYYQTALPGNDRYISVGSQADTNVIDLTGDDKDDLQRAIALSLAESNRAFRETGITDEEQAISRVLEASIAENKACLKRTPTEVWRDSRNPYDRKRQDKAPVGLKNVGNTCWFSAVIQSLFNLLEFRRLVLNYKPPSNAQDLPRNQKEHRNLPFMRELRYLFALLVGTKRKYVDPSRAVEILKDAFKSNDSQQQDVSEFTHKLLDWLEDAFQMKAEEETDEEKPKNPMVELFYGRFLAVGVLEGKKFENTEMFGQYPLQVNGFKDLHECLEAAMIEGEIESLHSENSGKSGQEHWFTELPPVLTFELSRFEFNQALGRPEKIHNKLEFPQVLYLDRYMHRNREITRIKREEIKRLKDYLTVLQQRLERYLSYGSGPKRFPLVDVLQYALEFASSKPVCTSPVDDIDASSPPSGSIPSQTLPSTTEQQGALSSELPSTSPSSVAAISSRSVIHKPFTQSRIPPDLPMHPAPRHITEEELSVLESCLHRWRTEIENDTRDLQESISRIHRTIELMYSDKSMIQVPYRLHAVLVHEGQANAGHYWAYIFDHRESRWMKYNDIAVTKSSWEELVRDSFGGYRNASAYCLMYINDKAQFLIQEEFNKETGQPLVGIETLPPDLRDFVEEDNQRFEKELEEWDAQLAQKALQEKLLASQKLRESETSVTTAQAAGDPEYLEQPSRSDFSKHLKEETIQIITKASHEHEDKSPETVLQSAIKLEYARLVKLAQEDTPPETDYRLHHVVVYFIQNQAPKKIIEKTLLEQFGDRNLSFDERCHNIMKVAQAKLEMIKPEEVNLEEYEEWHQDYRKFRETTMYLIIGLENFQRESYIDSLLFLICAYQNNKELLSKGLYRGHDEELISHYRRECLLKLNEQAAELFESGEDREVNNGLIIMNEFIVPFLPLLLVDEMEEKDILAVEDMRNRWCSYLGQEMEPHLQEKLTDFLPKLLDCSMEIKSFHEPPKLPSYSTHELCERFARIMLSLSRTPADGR
Procedure, shortened: as §1

USP28 = target: T3, USP28 (UniProt Q96RU2)
T3 sequence (whole entry): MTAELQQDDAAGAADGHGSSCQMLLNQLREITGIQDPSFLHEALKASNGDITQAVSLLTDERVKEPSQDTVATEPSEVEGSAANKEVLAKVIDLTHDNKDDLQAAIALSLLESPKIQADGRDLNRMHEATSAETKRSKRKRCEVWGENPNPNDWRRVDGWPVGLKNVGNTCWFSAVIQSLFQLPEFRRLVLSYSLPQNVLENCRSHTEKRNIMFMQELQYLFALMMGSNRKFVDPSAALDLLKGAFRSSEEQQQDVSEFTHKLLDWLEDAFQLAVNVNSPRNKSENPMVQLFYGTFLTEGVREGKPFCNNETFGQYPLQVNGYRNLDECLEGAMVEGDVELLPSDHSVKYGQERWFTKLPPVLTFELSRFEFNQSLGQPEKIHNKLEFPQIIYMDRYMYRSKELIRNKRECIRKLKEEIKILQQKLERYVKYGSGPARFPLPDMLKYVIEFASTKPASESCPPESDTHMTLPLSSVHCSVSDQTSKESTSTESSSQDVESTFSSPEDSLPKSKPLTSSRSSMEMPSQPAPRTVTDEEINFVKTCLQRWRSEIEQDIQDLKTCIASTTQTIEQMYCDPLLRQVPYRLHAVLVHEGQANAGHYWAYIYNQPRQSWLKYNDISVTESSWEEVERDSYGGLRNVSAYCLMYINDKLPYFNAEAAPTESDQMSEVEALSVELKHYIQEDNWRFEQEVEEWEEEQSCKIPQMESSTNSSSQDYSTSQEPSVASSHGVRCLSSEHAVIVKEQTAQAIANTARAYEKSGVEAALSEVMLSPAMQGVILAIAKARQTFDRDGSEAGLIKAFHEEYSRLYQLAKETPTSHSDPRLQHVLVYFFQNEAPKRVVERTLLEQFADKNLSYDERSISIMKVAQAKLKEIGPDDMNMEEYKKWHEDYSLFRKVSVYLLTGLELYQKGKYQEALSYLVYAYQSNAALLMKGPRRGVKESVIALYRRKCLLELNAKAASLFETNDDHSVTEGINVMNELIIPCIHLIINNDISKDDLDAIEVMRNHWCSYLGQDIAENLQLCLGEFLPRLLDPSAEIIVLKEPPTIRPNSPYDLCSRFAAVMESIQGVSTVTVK
Procedure, shortened: as §1

## CC1Cc2ccccc2N1C(=O)CCl (centres undefined)
USP19
  log2 ratio of Biotin-Ahx-Ub-VS probe labelling: -0.643
USP24
  log2 ratio of Biotin-Ahx-Ub-VS probe labelling: -1.61 (active)
USP25
  log2 ratio of Biotin-Ahx-Ub-VS probe labelling: -0.876
USP28
  log2 ratio of Biotin-Ahx-Ub-VS probe labelling: -0.929
